Measured values from PubChem BioAssay (EPA / NIEHS).
Active and inactive are the calls of the source. The calls were made as follows: active = hit-call score of the fitted dose curve at least 0.9, where 1 is the maximum; inactive = score below 0.9.

Columns and labels:
[1] = read-out: Macrophage colony-stimulating factor (MCSF), CSF1 (gene 1435); experiment: BSK_hDFCGF_MCSF: BioMAP Diversity Plus: hDFCGF Assay for Macrophage colony-stimulating factor (MCSF) Biomarker Activity (AID 2283060); settings: primary human foreskin fibroblasts; actives raise or lower the signal
Procedure, shortened: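 ELISA read-out of M-CSF in human dermal foreskin fibroblast cultures, 24 h after chemical dosing; gain or loss of signal fitted bidirectionally relative to DMSO baseline.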

[2] = BSK_hDFCGF_SRB: Viability Assessment in the BioMAP Diversity Plus: hDFCGF Assay (AID 2283061); settings: primary human foreskin fibroblasts;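 also: cells exposed to compound for 24 h before the read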
Procedure, shortened: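 Primary human foreskin fibroblasts; 24 h post-dose; fixed 10% TCA, stained 0.1% SRB, A560 read; total protein as overt cytotoxicity measure; curves fit bidirectionally vs DMSO control.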

[3] = read-out: TIMP metallopeptidase inhibitor 1 (TIMP1), TIMP1 (gene 7076); experiment: BSK_hDFCGF_TIMP1: BioMAP Diversity Plus: hDFCGF Assay for TIMP metallopeptidase inhibitor 1 (TIMP1) Biomarker Activity (AID 2283062); settings: primary human foreskin fibroblasts; actives raise or lower the signal
Procedure, shortened: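 ELISA readout of TIMP-1 from human dermal foreskin fibroblast cultures 24 h post-dosing. Curves were fitted in both directions against DMSO baseline, with SRB total-protein staining in parallel cultures as a cytotoxicity check.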

[4] = read-out: Monokine induced gamma interferon (MIG), CXCL9 (gene 4283); experiment: BSK_hDFCGF_MIG: BioMAP Diversity Plus: hDFCGF Assay for Monokine induced gamma interferon (MIG) Biomarker Activity (AID 2283063); settings: primary human foreskin fibroblasts; actives raise or lower the signal
Procedure, shortened: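 Fibroblasts (human foreskin, primary) dosed, 24 h, MIG by ELISA; fit bidirectional vs DMSO.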

[5] = read-out: Matrix Metallopeptidase 1 (MMP1), MMP1 (gene 4312); experiment: BSK_hDFCGF_MMP1: BioMAP Diversity Plus: hDFCGF Assay for Matrix Metallopeptidase 1 (MMP1) Biomarker Activity (AID 2283064); settings: primary human foreskin fibroblasts; actives raise or lower the signal
Procedure, shortened: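 MMP1 levels quantified by ELISA 24 h after dosing human dermal fibroblast cultures, with parallel SRB total-protein staining for overt cytotoxicity. Data fitted in both directions against DMSO baseline.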

[6] = read-out: Vascular cell adhesion molecule 1 (VCAM1), VCAM1 (gene 7412); experiment: BSK_hDFCGF_VCAM1: BioMAP Diversity Plus: hDFCGF Assay for Vascular cell adhesion molecule 1 (VCAM1) Biomarker Activity (AID 2283065); settings: primary human foreskin fibroblasts; actives raise or lower the signal
Procedure, shortened: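 ELISA read-out of VCAM-1 on human skin fibroblasts, 24 h post-dose; gain or loss of signal fitted bidirectionally against DMSO baseline.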

[7] = BSK_KF3CT_SRB: Viability Assessment in the BioMAP Diversity Plus: KF3CT Assay (AID 2283069); settings: primary human keratinocytes with fibroblasts;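 also: read 24 h after compound addition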
Procedure, shortened: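 Cytotoxicity was gauged by SRB staining (0.1% SRB, 10% TCA fixation, 560 nm) of parallel cultures at 24 h. The cells were primary human skin keratinocytes co-cultured with fibroblasts, and activity was fitted in both directions against DMSO.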

[8] = read-out: Interleukin-1 alpha (IL1a), IL1A (gene 3552); experiment: BSK_KF3CT_IL1a: BioMAP Diversity Plus: KF3CT Assay for Interleukin-1 alpha (IL1a) Biomarker Activity (AID 2283070); settings: primary human keratinocytes with fibroblasts; actives raise or lower the signal
Procedure, shortened: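 IL-1a was detected by ELISA 24 h after chemical treatment of a co-culture of human skin keratinocytes and foreskin fibroblasts. Gain or loss of signal was fitted against the DMSO baseline.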

[9] = read-out: TIMP metallopeptidase inhibitor 2 (TIMP2), TIMP2 (gene 7077); experiment: BSK_KF3CT_TIMP2: BioMAP Diversity Plus: KF3CT Assay for TIMP metallopeptidase inhibitor 2 (TIMP2) Biomarker Activity (AID 2283071); settings: primary human keratinocytes with fibroblasts; actives raise or lower the signal
Procedure, shortened: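 TIMP-2 measured by ELISA at 24 h in human keratinocyte/fibroblast primary co-cultures exposed to chemicals. Both increases and decreases were fitted against DMSO. Parallel cultures were stained with SRB for total protein as an overt-cytotoxicity check.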

[10] = read-out: Transforming growth factor beta 1 (TGFb1), TGFB1 (gene 7040); experiment: BSK_KF3CT_TGFb1: BioMAP Diversity Plus: KF3CT Assay for Transforming growth factor beta 1 (TGFb1) Biomarker Activity (AID 2283072); settings: primary human keratinocytes with fibroblasts; actives raise or lower the signal
Procedure, shortened: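 ELISA quantifies TGF-b1 at 24 h post-dose in a primary human skin co-culture of keratinocytes and fibroblasts, with gain or loss judged against DMSO. Parallel SRB total-protein staining flags overt cytotoxicity.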

[11] = read-out: C-C motif chemokine 2 (Homo sapiens) (UniProt P13500); experiment: BSK_KF3CT_MCP1: BioMAP Diversity Plus: KF3CT Assay for Monocyte Chemoattractant Protein 1 (MCP1/CCL2) Biomarker Activity (AID 2283073); settings: primary human keratinocytes with fibroblasts; actives raise or lower the signal
Procedure, shortened: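 KF3CT skin co-culture (keratinocytes/foreskin fibroblasts), 24 h post-dose; MCP-1 by ELISA; gain/loss of signal fit bidirectionally vs DMSO baseline.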

[12] = read-out: Matrix Metallopeptidase 9 (MMP9), MMP9 (gene 4318); experiment: BSK_KF3CT_MMP9: BioMAP Diversity Plus: KF3CT Assay for Matrix Metallopeptidase 9 (MMP9) Biomarker Activity (AID 2283074); settings: primary human keratinocytes with fibroblasts; actives raise or lower the signal;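 also: MMP9 protein level quantified by ELISA in the co-culture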
Procedure, shortened: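 MMP-9 quantified by ELISA after 24 h chemical treatment of primary human skin keratinocyte/fibroblast co-cultures; gain or loss fitted against DMSO, with parallel SRB staining (0.1% SRB, 560 nm) for overt cytotoxicity.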

[13] = read-out: urokinase plasminogen activator (uPA), PLAU (gene 5328); experiment: BSK_KF3CT_uPA: BioMAP Diversity Plus: KF3CT Assay for urokinase plasminogen activator (uPA) Biomarker Activity (AID 2283075); settings: primary human keratinocytes with fibroblasts; actives raise or lower the signal
Procedure, shortened: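 ELISA read-out of uPA 24 h after dosing human skin keratinocytes co-cultured with foreskin fibroblasts. Signal change fitted both ways relative to DMSO; sulforhodamine B on parallel cultures marks overt cytotoxicity.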

CD40, CD40 (gene 958) = experiment: BSK_LPS_CD40: BioMAP Diversity Plus: LPS Assay for CD40 Biomarker Activity (AID 2283076); settings: primary human HUVEC with PBMC; actives raise or lower the signal
Procedure, shortened: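 ELISA readout of CD40 in HUVEC/PBMC co-culture (BSK_LPS system), 24 h post-dosing; bidirectional curve fit, DMSO baseline; parallel SRB total-protein staining for cytotoxicity.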

[14] = read-out: E-selectin (Homo sapiens) (UniProt P16581); experiment: BSK_LPS_Eselectin: BioMAP Diversity Plus: LPS Assay for Eselectin Biomarker Activity (AID 2283077); settings: primary human HUVEC with PBMC; actives raise or lower the signal
Procedure, shortened: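 ELISA readout of E-selectin, 24 h post-dose, HUVEC + PBMC co-culture (LPS system). Gain or loss of signal vs DMSO baseline, bidirectional fit.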

[15] = read-out: Interleukin-8 (IL8), CXCL8 (gene 3576); experiment: BSK_LPS_IL8: BioMAP Diversity Plus: LPS Assay for Interleukin-8 (IL8) Biomarker Activity (AID 2283078); settings: primary human HUVEC with PBMC; actives raise or lower the signal
Procedure, shortened: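 HUVEC + PBMC co-culture, LPS-activated; test chemicals dosed, IL-8 read by ELISA at 24 h. Bidirectional curve fit vs DMSO baseline (gain or loss of signal).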

[16] = read-out: Plasminogen activator inhibitor-1 (PAI1), SERPINE1 (gene 5054); experiment: BSK_hDFCGF_PAI1: BioMAP Diversity Plus: hDFCGF Assay for Plasminogen activator inhibitor-1 (PAI1) Biomarker Activity (AID 2283066); settings: primary human foreskin fibroblasts; actives raise or lower the signal
Procedure, shortened: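 PAI-1 levels in human dermal foreskin fibroblasts were quantified by ELISA 24 h after dosing, with gain or loss analysed against DMSO. Overt cytotoxicity was checked by sulforhodamine B total-protein staining in parallel cultures.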

[17] = read-out: Intercellular Adhesion Molecule 1 (ICAM1), ICAM1 (gene 3383); experiment: BSK_KF3CT_ICAM1: BioMAP Diversity Plus: KF3CT Assay for Intercellular Adhesion Molecule 1 (ICAM1) Biomarker Activity (AID 2283067); settings: primary human keratinocytes with fibroblasts; actives raise or lower the signal
Procedure, shortened: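 ELISA readout of ICAM-1; KF3CT human skin co-culture (keratinocytes + foreskin fibroblasts), 24 h post-dose; gain/loss fit vs DMSO baseline.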

[18] = read-out: Interferon-gamma inducible Protein 10 (IP10), CXCL10 (gene 3627); experiment: BSK_KF3CT_IP10: BioMAP Diversity Plus: KF3CT Assay for Interferon-gamma inducible Protein 10 (IP10) Biomarker Activity (AID 2283068); settings: primary human keratinocytes with fibroblasts; actives raise or lower the signal
Procedure, shortened: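 Signal is secreted/surface IP-10 by ELISA in a human primary skin co-culture of keratinocytes and foreskin fibroblasts, taken 24 h post-dosing; DMSO served as negative control.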

Measured: AC50

E-selectin (Homo sapiens), sequence (P16581 whole entry, looked up): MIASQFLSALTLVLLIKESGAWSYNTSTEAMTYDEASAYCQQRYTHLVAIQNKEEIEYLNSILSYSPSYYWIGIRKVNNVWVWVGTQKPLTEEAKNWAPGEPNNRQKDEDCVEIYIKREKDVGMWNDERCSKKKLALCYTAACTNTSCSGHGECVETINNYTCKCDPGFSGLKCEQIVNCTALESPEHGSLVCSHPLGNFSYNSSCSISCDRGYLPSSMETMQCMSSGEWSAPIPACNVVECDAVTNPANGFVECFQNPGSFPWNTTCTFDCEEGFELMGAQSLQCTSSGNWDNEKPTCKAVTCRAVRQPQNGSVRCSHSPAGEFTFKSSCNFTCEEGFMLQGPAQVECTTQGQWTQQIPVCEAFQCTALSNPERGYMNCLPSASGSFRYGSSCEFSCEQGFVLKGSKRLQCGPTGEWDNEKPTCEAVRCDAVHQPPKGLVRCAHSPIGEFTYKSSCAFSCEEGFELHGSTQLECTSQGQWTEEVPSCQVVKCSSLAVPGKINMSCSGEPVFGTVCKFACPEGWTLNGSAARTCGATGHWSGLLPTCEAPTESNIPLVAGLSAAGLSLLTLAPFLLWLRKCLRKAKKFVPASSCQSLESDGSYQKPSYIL

CC(Cl)CN(C)C (stereo not drawn)
active: [12] 88.9 nM
not listed: [16] | [17] | [18]
inactive: all other assays above

O=S(=O)(F)C(F)(F)C(F)(F)C(F)(F)C(F)(F)C(F)(F)C(F)(F)C(F)(F)C(F)(F)F
not listed: [10] | [12] | [18]
inactive: all other assays above

FC(F)(F)C(F)(C(F)(F)F)C(F)(F)C(F)(F)CC1CO1 (stereo not drawn)
not listed: [10] | [12] | [14] | [16]
inactive: all other assays above

CN(C)C(=O)Cl
not listed: [12] | [16] | [18]
inactive: all other assays above
